The list is not random: actives were taken first. Their share in the collection is about 12%.
AMA1-RON2 inh – qHTS for Inhibitors of AMA1-RON; Towards Development of Antimalarial Drug Lead: Primary Screen; Plasmodium falciparum AMA1 (3D7) - RON2 peptide interaction; AlphaScreen AMA1-biotinylated RON2 peptide binding; Potency, µM (doses to about 58.2 µM), for inactives: at the top dose activity change, negative = inhibition, actives largely listed as inhibitors; hit rate 0.2% among 360,000; AID 720542, 2013;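 further: 0% = vehicle wells and -100% = peptide control; nearly all actives have a fitted effect of over 45% in size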
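AMA1 (3D7) with his tag at 25 nM final met compounds first, then biotinylated RON2 peptide at 25 nM; detection used donor plus acceptor beads, 10 µg/mL apiece, read by AlphaScreen after 30 min at room temperature.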
Pf growth 96h – Primary qHTS for delayed death inhibitors of the malarial parasite plastid, 96 hour incubation. P. falciparum luciferase reporter growth, 96 h. Potency, µM (doses to about 28.7 µM), without a hit: at the top dose activity change, negative = inhibition, most hits filed as inhibitors. hit rate 6.9% among 320,000; further: on the % scale 0 is the no-effect control and ±100 the full control effect
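P. falciparum expressing integrated firefly luciferase, in erythrocytes at 2% hematocrit, 0.05% parasitemia, incubated with compounds 96 h at 37 C, 5% CO2. Growth inhibition read as loss of luminescence; two-generation exposure targets delayed-death apicoplast inhibitors.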
SARS PLP yeast – qHTS of Yeast-based Assay for SARS-CoV PLP; S. cerevisiae expressing SARS-CoV PLpro, growth rescue; Potency, µM (titrated, usually from 32.9 µM), for inactives: at the highest dose activity, positive = growth rescue, usual class: activators; hit rate 0.19% among 330,000; calls by dose curve; further: 0% is about no effect; nearly all actives have a fitted effect of over 55% in size
NS1 inh – qHTS Assay for Inhibitors of Influenza NS1 Protein Function; AID 2326, 2010; hit rate 0.4% among 270,000; Potency, µM (doses to about 46.1 µM), inactives show at the top dose activity, positive = more growth; calls by dose curve; further: actives are rising curves; nearly all actives have a fitted effect of over 50% in size
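Growth recovery, yeast-based: influenza A NS1 expressed in S. cerevisiae causes slow growth, and suppressors are detected by OD600. The parent strain without NS1 is used as positive control.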
Pf growth 48h – Primary qHTS for delayed death inhibitors of the malarial parasite plastid, 48 hour incubation. P. falciparum luciferase growth in erythrocytes, 48 h. Potency, µM (series often up to 28.7 µM), for the others: top-dose activity change, negative = inhibition, usual class: inhibitors. hit rate 5.9% among 310,000. AID 504832, 2011; further: on the % scale 0 is the no-effect control and ±100 the full control effect
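Luciferase-expressing P. falciparum in infected erythrocytes (2% hematocrit, 0.1% parasitemia final) in RPMI 1640/0.5% Albumax were exposed to compound for 48 hours at 37 C, 5% CO2; growth read as luminescence.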
HCV inh – qHTS Assay for Inhibitors of Hepatitis C Virus (HCV); Potency, µM (top dose mostly 41.8 µM), without a hit: at the top dose activity change, negative = inhibition, usual class: inhibitors; hit rate 3.4% among 340,000; AID 651820, 2012; Huh7.5.1 HCVcc-Cre infection, luciferase reporter, 44 h; further: on the % scale 0 is the no-effect control and ±100 the full control effect
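After 44 h co-culture of compound, cells and HCVcc-Cre (~0.5 moi), substrate is added for 15 min at room temperature and luciferase measured over 15 sec. Cells were seeded at 1,000/well and pre-cultured 4 h.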
Starred values were filed as active, the others as inactive; ? = inconclusive; · = no result shown; ! = a repeat was not active; [ ] = remark or other dose. Unless noted, the call rests on the fitted dose curve; in most records, active means well fitted curve in the direction sought with a large enough effect; inconclusive means small, poorly fitted or top-dose-only effect, or another doubt; inactive means no such curve, though single readings can be large; an effect the other way counts as inactive or inconclusive. Potency means the concentration at half of the fitted maximal effect.

SMILES | AMA1-RON2 inh | Pf growth 96h | SARS PLP yeast | NS1 inh | Pf growth 48h | HCV inh
Cc1nc2ccccc2n1CC(O)COCC1CC=CCC1 (stereo unspecified) | 40.5% | 17.7% | -2.6% | 0.8% | ? | 11.2µM*
O=C(CN1CCN(S(=O)(=O)c2cc(C(F)(F)F)ccc2Cl)CC1)N1CCc2ccccc2C1 | 5.2% | ? | -5.1% | · | 13.1µM* | 11.2µM*
COc1cccc(NC(=O)Cn2c(=O)c3c(ncn3Cc3ccccc3)n(Cc3ccccc3)c2=O)c1 | -6.6% | 0.828µM* | 14.1% | -1.7% | · | 7.5%
CCNC(=O)/C(C#N)=C/c1c(N2CCCCCC2)nc2c(C)cccn2c1=O | 6.4% | 13.1µM* | -1.6% | -3.2% | ? | ?
C/C(=N\O)c1ccc(Cl)c(Cl)c1 | 3.4% | 26.2% | -2.0% | -6.4% | 7.9% | 6.9%
CNc1nc(-c2ccc3c(c2)CCN3C(=O)c2ccccc2F)c(C)s1 | 9.9% | ? | -2.5% | 0.5% | ? | ?
CN(CCOc1ccc(Cl)cc1)C(=O)c1ccc(S(=O)(=O)N2CCOCC2)cc1 | 23.9% | ? | 0.6% | 4.1% | ? | ?
CC(=O)c1ccc(OCC(O)CN2CCN(Cc3ccc4c(c3)OCO4)CC2)cc1 (stereo unspecified) | 6.5% | 4.15µM*! | 5.1% | -1.4% | -3.1% | ?
C[C@@](Cc1ccccc1)(C(=O)O)N1C(=O)c2ccc(C(=O)O)cc2C1=O | · | 15.9% | -14.8% | · | 20.8% | ·
CSc1nnc(-c2sc3cc(Cl)ccc3c2Cl)n1C | 0.1% | · | -2.8% | -47.0% | 20.2% | ?
O=C(Nc1cccnc1)c1ccc(Cl)c(Cl)c1 | 11.4% | 6.57µM* | -11.0% | -48.5% | ? | -1.9%
Cc1cccc(N(C(=O)CNC(=O)c2cccs2)C(C(=O)NC2CCCC2)c2ccncc2)c1 (stereo unspecified) | 4.9% | -15.3% | -0.5% | -7.7% | 5.0% | 4.9%
O=C(N1CCOCC1)N1CCC(n2nnc3cc(F)ccc32)CC1 | 3.4% | 10.4µM* | 0.3% | 1.8% | -14.4% | 17.4%
CCN(Cc1ccccc1)C(=O)c1ccc(NC(=O)c2ccc(OC)cc2)cc1 | -8.9% | -4.2% | 0.0% | 2.6% | -9.5% | 12.6µM*
C=CCn1c(=O)c2c(nc(-n3nc(C)cc3C)n2C)n(C)c1=O | -15.2% | -1.4% | 8.6% | -7.9% | 10.4µM* | 8.1%
COC(=O)c1cc(S(=O)(=O)NCCc2sccc2C)c[nH]1 | -16.9% | ? | · | 5.5% | -11.7% | -10.7%
C=CCOc1cccc(/C=C2\C(=O)N(Cc3ccc(C)cc3)C(C)=C2C(=O)OC)c1 | ? | 6.57µM* | -4.5% | 10.7% | 14.7µM* | -23.2%
O=C1NCCN(Cc2cccc(Oc3ccccc3)c2)C1CC(=O)N1CCCO1 (stereo unspecified) | 7.0% | 5.22µM* | -1.0% | 7.9% | 15.4% | -16.1%
COc1ccc(-c2cc(C(=O)NCc3cccnc3)no2)cc1OC | -3.6% | 9.28µM* | 1.6% | -11.3% | 6.4% | ·
O=C(NC12CC3CC(CC(C3)C1)C2)c1cccnc1Cl | 1.3% | 11.7µM* | 4.3% | 18.7% | 4.0% | 3.6%
Cc1ccc2nc(N=C(N)N)nc(C)c2c1 | 17.6% | 20.2% | 1.1% | -5.1% | ? | 7.08µM*
COCCNC(=O)C1CCCN(C(=O)c2sc(-c3ccccc3)nc2C)CC1 (stereo unspecified) | -1.3% | · | · | · | · | ·
Cc1ccc(S(=O)(=O)N2[C@@H](c3ccc(Cl)cc3)C(C(=O)O)=CC[C@H]2c2ccc3c(c2)OCO3)cc1 | 7.8% | 8.28µM* | -0.5% | · | 9.28µM* | 18.1%
CNS(=O)(=O)/C=C/c1ccccc1 | 7.1% | 19.2% | 2.1% | 4.7% | 34.3% | 23.6%
Cc1ccc2c(CC(=O)NCCc3ccc(S(N)(=O)=O)cc3)coc2c1 | -2.7% | 0.0% | -1.1% | ? | 7.1% | 16.2%
SMILES | AMA1-RON2 inh | Pf growth 96h | SARS PLP yeast | NS1 inh | Pf growth 48h | HCV inh
COc1ccc(CCC(C(O)C(F)(F)F)S(=O)c2ccccc2)cc1 (stereo unspecified) | 0.7% | 2.08µM* | -2.6% | -2.1% | ? | -21.3%
CC(C)NC(=O)CCS(=O)(=O)c1cccc2nonc12 | 0.0% | · | -1.1% | 13.1% | · | -2.1%
O=C(c1ccc(F)cc1)N1CCC(C(=O)N2CCN(c3ncccn3)CC2)CC1 | 8.3% | · | 15.8% | · | · | 21.5%
Cc1ccc(C2=NN(S(C)(=O)=O)C(c3cccs3)C2)cc1 (stereo unspecified) | 0.0% | 211.4% | 0.6% | 1.3% | 294.4% | -9.4%
O=C(C[C@@H]1C/C=C\C[C@@H](Cc2ccc(F)cc2)C(=O)OCCNC1=O)N[C@H](CO)Cc1ccccc1 | -3.2% | · | -4.2% | · | · | -22.6%
CC(C)(C)n1ncc2c(=O)n(CC(=O)N3CCCc4ccccc43)cnc21 | 0.3% | 1.85µM* | -1.3% | -4.7% | -1.5% | 6.8%
COc1ccc(NS(=O)(=O)c2ccc(F)c(F)c2F)cc1S(=O)(=O)N1CCOCC1 | -2.4% | -7.7% | -8.0% | · | ? | 12.7%
C=CCc1cc(C)ccc1OCCOCCC(C(=O)OCC)C(=O)OCC | 83.4% | 11.7µM* | -32.7% | -14.3% | -21.3% | 1.3%
CCOc1ccccc1Nc1nc(-c2sc(NC(=O)c3ccco3)nc2C)cs1 | 5.4% | 2.33µM* | -5.2% | 21.0% | 14.7µM* | ?
Cc1cccn2c(=O)c3cc(C(N)=S)c(=N)n(CCCOC(C)C)c3nc12 | 18.9% | ? | 10.9% | 23.7% | · | 11.2µM*
O=C(c1ccc(COc2ccccc2Cl)o1)N1CCN(Cc2ccc3c(c2)OCO3)CC1 | -28.7% | -16.6% | -7.4% | -52.3% | ? | ?
COc1cc2c(cc1OC)CN(CC(=O)Nc1ccccc1C(=O)NC1CC1)CC2 | 19.9% | -75.0% | 8.1% | · | ? | -0.3%
C[C@@H]1CC=C[C@H]2[C@H]1C(=O)N(Cc1ccccc1)[C@H]2c1ccc(F)c(Br)c1 | · | -6.8% | -20.0% | -114.2% | ? | ·
O=C(CNc1cccc(S(=O)(=O)N2CCCCC2)c1)Nc1cccc(F)c1 | -4.4% | 2.33µM* | 1.9% | · | 2.94µM* | -21.8%
Cc1ccc2cc(C(c3nnnn3C3CCCC3)N3CCN(c4ccc(F)cc4)CC3)c(=O)[nH]c2c1 (stereo unspecified) | -3.4% | -7.3% | 6.5% | ? | 5.86µM* | 5.3%

Screening data: PubChem, National Center for Advancing Translational Sciences (NCATS)
